These results are taken from PubChem BioAssay (NCATS).

The structures appear in SMILES notation. Records with an inconclusive call do not appear. A call without a number means that no potency is given here. Calls of active or inactive are those of the source. The call rests on the fitted dose curve; in most records, active means well fitted inhibition curve with a large enough effect; inconclusive means small, poorly fitted or top-dose-only effect; inactive means no such curve, though single readings can be large or run the other way.
Potency means the concentration at half of the fitted maximal effect.

Cytochrome P450 3A7 (Homo sapiens), sequence (P24462 whole entry, looked up): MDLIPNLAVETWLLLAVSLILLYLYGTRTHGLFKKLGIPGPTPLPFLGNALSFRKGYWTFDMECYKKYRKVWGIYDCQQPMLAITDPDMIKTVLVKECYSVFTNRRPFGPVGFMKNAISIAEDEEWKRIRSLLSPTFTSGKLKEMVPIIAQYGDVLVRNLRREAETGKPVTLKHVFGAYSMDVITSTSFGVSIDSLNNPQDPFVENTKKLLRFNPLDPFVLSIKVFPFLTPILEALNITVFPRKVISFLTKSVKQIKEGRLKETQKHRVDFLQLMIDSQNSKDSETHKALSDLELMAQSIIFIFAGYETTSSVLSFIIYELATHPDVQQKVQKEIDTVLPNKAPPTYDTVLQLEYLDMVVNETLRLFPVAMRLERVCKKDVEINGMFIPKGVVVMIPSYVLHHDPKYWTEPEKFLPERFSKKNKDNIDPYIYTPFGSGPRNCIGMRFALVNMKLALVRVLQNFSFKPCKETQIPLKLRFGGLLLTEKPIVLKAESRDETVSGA

For this experiment, the target named is Cytochrome P450 3A7 (Homo sapiens) (UniProt P24462). Briefly: Cytochrome P450 family 3 subfamily A member 7 (CYP3A7) small molecule antagonists: luciferase biochemical qHTS assay (AID 1963596). Further: nearly all actives have a fitted effect of over 40% in size. Particulars: P450-Glo CYP3A7 enzyme luminescence, 1 h; series mostly up to 57.4 µM. The gist of the method:
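P450-Glo luminescent assay: CYP3A7 enzyme converts a proluciferin substrate to luciferin, detected by luciferase reagent; light proportional to activity. Compounds in DMSO preincubated 10 min with enzyme-substrate mix at room temperature, then NADPH regeneration added for 1 h.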
Turning to `CC(=O)Nc1ccc(C)cc1-c1nc2ccccc2n(CC(=O)Nc2cc(Cl)ccc2C)c1=O`, the Potency entry is “inactive”.
The same measure, in the same setting: the entry for `COc1ccc(C#Cc2ccc(C(=O)N3CCC[C@@H](O)C3)c(F)c2)cc1` is “inactive”.
As to `C[C@@H]1CN(Cc2ccccc2)C[C@H]1c1nc2c(cnn2C2CCOCC2)c(=O)[nH]1`, the Potency entry is “inactive”.
Still for that read-out and setting: in the case of `CCOC(=O)c1ccc(NC(=O)c2cc(=O)c3ccc(C)c(C)c3o2)cc1` it was “inactive”; in that of `O=C(Nc1ccccc1C(=O)Nc1ccc(CCO)cc1)c1ccc([N+](=O)[O-])cc1`, “inactive”; in that of `CCOc1cc(C(=O)Nc2ccc(-c3nc4ncccc4o3)cc2C)cc(OCC)c1OCC`, “inactive”.
Still for that read-out and setting: the entry for `CC(C)c1cccc2c(-c3ccccc3)cc(-c3ccc(-c4ccc(C(=O)O)cc4)[nH]3)nc12` is “inactive”.
The same measure, in the same setting: in the case of `COc1ccc(-n2nc3c(N4CCCC(C(=O)NCc5ccc(C)cc5)C4)nnc(C)c3c2C)cc1` (stereo not given) it was “inactive”.
For the compound `CCCCC(O)c1ccccc1` (stereo not given), the Potency result was “inactive”.
The same measure, in the same setting: in the case of `O=C(O)c1ccc(Cc2c(-c3cccc(-c4ccccc4)c3)[nH]n(-c3nc(C(=O)O)cs3)c2=O)cc1` it was “inactive”.
On the same count and under the same terms, in the case of `CCCN(CCN1CCN(c2ccccc2OC)CC1)C1CCc2ncsc2C1` (stereo not given) it was “inactive”; in that of `CC(C)NC(=O)c1ccc(C#Cc2ccncc2)cn1`, “inactive”.
The same measure, in the same setting: the entry for `COc1cc(C(=O)NC(c2ccccc2Cl)c2cc(Cl)c3cccnc3c2O)cc(OC)c1OC` (stereo not given) is “inactive”; for `CCOc1ccc(S(=O)(=O)O)c2cccnc12` it is “inactive”.
In the case of `COc1ccc(-n2[nH]c3c(cnc4ccccc43)c2=O)cc1`, the Potency result was “inactive”.
Same read-out and setting: the entry for `CNC(=O)COC(=O)N1CCC(CCc2ccc(Cl)cc2)CC1` is “inactive”; for `Cc1cc(C)cc(NC(=O)CSc2c(C(C)C)cnc3c2c(=O)n(C)c(=O)n3C)c1` it is “inactive”.
In the case of `CCC(O)c1ccccc1` (stereo not given), the Potency result was “inactive”.
Same read-out and setting: the entry for `COc1cc2ncnc(Nc3cccc(I)c3)c2cc1OC` is “inactive”; for `CCc1ccc(CNC(=O)C2CCCN(c3nnc(C)c4c(C)n(-c5ccccc5)nc34)C2)cc1` (stereo not given) it is 2820 nM (active).
`Cc1c(C)c2c(c(C)c1OC(=O)CCC(=O)O)CC[C@@](C)(CCC[C@H](C)CCC[C@H](C)CCCC(C)C)O2`: the Potency result was “inactive”.
`Cn1c(=O)c2c(nc(CN3CCN(C(=O)C4CC4)CC3)n2Cc2cccc(F)c2)n(C)c1=O`: the Potency result was “inactive”.
Same read-out and setting: in the case of `Cc1cc(NC(=O)Nc2ccc(F)c(F)c2)n(-c2ccccc2)n1` it was “inactive”; in that of `CCCCc1c(-c2ccc(OC)cc2)[nH]c2nccnc12`, “inactive”; in that of `CC(=O)NC[C@H]1CN(c2ccc(N3CCN(C(=O)CO)CC3)c(F)c2)C(=O)O1`, “inactive”.
With `CCC(=C(c1ccc(OCCN2CCCC2)cc1)c1ccc(OCCN2CCCC2)cc1)c1ccccc1`, the activity change, negative = inhibition is 0% [at 11.5 µM] (inactive).
Regarding `CC(C)[C@@H]1CC[C@@H](C)C[C@H]1OC(=O)c1ccccc1O`, the Potency result is “inactive”.
Same read-out and setting: the entry for `Cc1ccc(S(=O)(=O)N[C@@H]2CCCC[C@H]2O)cc1` is “inactive”.
The same measure, in the same setting: the entry for `CN(C)CCOC(c1ccc(Cl)cc1)c1ccccn1` (stereo not given) is “inactive”; for `COc1ccc(CNC(=O)Nc2ccc3c(c2)N(C)C(=O)c2ccccc2S3)cc1OC` it is “inactive”.
On the same count and under the same terms, the entry for `C=CC1=C(C(=O)O)N2C(=O)[C@@H](NC(=O)/C(=N\OCC(=O)O)c3csc(N)n3)[C@H]2SC1` is “inactive”; for `CN(C)C(=O)NC1CCC(CCN2CCN(c3cccc(Cl)c3Cl)CC2)CC1` (stereo not given) it is “inactive”.
With `CC(CCC(=O)O)C1CC[C@H]2C3[C@H](O)C[C@@H]4C[C@H](O)CCC4(C)[C@H]3C[C@H](O)C12C` (stereo not given in full), the Potency result is “inactive”.
Same read-out and setting: in the case of `CCN(CC)C(=O)c1cccnc1` it was “inactive”; in that of `COc1ccccc1C(=O)Nc1cccc(NC(=O)c2cccc(C)c2)c1`, “inactive”.
In the case of `O=C1CC[C@H](C(=O)O)N1`, the Potency entry was “inactive”.
The same measure, in the same setting: in the case of `Cc1ccc(S(=O)(=O)N2CCc3cc(C(=O)Nc4ccc(C(F)(F)F)cc4)ccc32)cc1` it was “inactive”.
Same read-out and setting: in the case of `NC(=O)c1ccc([N+](=O)[O-])cc1Cl` it was “inactive”; in that of `COc1ccc(Sc2ccc(NC(=O)c3ccccc3Cl)cc2C#N)cc1`, “inactive”; in that of `CCOC(=O)C(CCc1ccccc1)NC1CCCN2CCCC(C(=O)O)N2C1=O` (stereo not given), “inactive”.
